Drawing on PMC11062922 (Nature Chemical Biology, 2023), this text covers potency estimated from few doses for eight compounds.

Read-outs that look alike come from different tables or passages of the source.

Parameters in all cases: species or system human, MV4-11 + K-562 + COLO205 + SK-N-BE2 + OVCAR-8
In one experiment the test system is CDK7. Particulars: read-out: apparent Kd, n = 1.
In a further experiment the test system is ERCC2. Particulars: read-out: apparent Kd, n = 1.
A further experiment concerns FER. As to conditions: read-out: apparent Kd, n = 1.
A further experiment deals with LATS1. Particulars: read-out: apparent Kd, n = 1.
Another experiment deals with MYLK3. As to conditions: read-out: apparent Kd, n = 1.
The subject of a further experiment is PLK4. Particulars: read-out: apparent Kd, n = 1.
The next experiment concerns PRKAA1. Particulars: read-out: apparent Kd, n = 1.
In a further experiment the test system is PRKCD. Particulars: read-out: apparent Kd, n = 1.
For the next experiment, the system named is PRKCQ. As to conditions: read-out: apparent Kd, n = 1.
A further experiment concerns PTK2B. Particulars: read-out: apparent Kd, n = 1.
The next experiment concerns PTK2. Particulars: read-out: apparent Kd, n = 1.
A further experiment deals with RPS6KA6. As to conditions: read-out: apparent Kd, n = 1.
The subject of the next experiment is STK10. As to conditions: read-out: apparent Kd, n = 1.
For the next experiment, the system named is DYRK1A. Particulars: read-out: apparent Kd, compound concentrations: 100 nM and 1000 nM (sheet 'Samples'), n = 1.
The next experiment relates to FLT3. As to conditions: read-out: apparent Kd, n = 1.
A further experiment relates to PIP4K2C. As to conditions: read-out: apparent Kd, n = 1.
The test system of the next experiment is MARK4. As to conditions: read-out: apparent Kd, n = 1.
The test system of a further experiment is CDKL5. As to conditions: read-out: apparent Kd; compound concentrations: 100 nM and 1000 nM (sheet 'Samples'), CATDS: 8.2845593333633408E-3; n = 1.
The next experiment has as its system PRKD2. Particulars: read-out: apparent Kd, n = 1.
The next experiment has as its system PRKD3. As to conditions: read-out: apparent Kd, n = 1.
[1] abbreviates: compound concentrations:100 nM and 1000 nM (sheet 'Samples').

Consider `NCCNS(=O)(=O)c1ccc(-c2ccnc3[nH]ccc23)cc1` [GSK977617A], for which the potency estimated from few doses in the experiment with CDK7 (setting [1]) was 159 nM; in the experiment on ERCC2 (setting [1]), 203 nM; with FER (setting [1]), 238 nM; in the experiment with LATS1 (setting [1]) it was 121 nM; with MYLK3 (setting [1]) it was 996 nM; in the experiment with PLK4 (setting [1]), 584 nM. The potency estimated from few doses in the experiment on PRKAA1 (setting [1]) is 453 nM; in the experiment with PRKCD (setting [1]) it was 1080 nM; with PRKCQ (setting [1]) it was 1950 nM; in the experiment with PTK2B (setting [1]) it was 335 nM; in the experiment with PTK2 (setting [1]) it was 343 nM; with RPS6KA6 (setting [1]), 373 nM. The potency estimated from few doses in the experiment with STK10 (setting [1]) was 2400 nM.

Turning to `CCn1c(-c2nonc2N)nc2c(C#CC(C)(C)O)nc(OC[C@@H](N)c3ccccc3)cc21` [GSK938890A], the potency estimated from few doses in the experiment on DYRK1A (CATDS: 4.9269048258553202E-2) is 2060 nM; in the experiment on LATS1 (compound concentrations: 100 nM and 1000 nM (sheet 'Samples'), CATDS: 6.3165054409109203E-2), 513 nM.

Turning to `Cl.Cl.NCC(C(=O)Nc1cc(Br)c(-c2ccnc3[nH]ccc23)s1)c1ccccc1.NCC(C(=O)Nc1cc(Br)c(-c2ccnc3[nH]ccc23)s1)c1ccccc1` (stereo not drawn) [GSK1269851A], the potency estimated from few doses in the experiment with CDK7 (setting [1]) was 44.7 nM; in the experiment with ERCC2 (setting [1]), 37.5 nM; in the experiment on FER (setting [1]) it was 56.2 nM; with FLT3 (setting [1]), 1450 nM; in the experiment with PIP4K2C (setting [1]), 1930 nM; in the experiment on PLK4 (setting [1]), 523 nM. Also, the potency estimated from few doses in the experiment on PRKAA1 (setting [1]) was 548 nM; in the experiment on PRKCD (setting [1]), 2130 nM; in the experiment on PRKCQ (setting [1]) it was 1130 nM; in the experiment with PTK2B (setting [1]), 63.1 nM; with PTK2 (setting [1]), 422 nM; in the experiment with RPS6KA6 (setting [1]), 364 nM. Moreover, the potency estimated from few doses in the experiment with STK10 (setting [1]) is 2030 nM.

For `O=C1N=C(Nc2ccccc2)S/C1=C\c1ccc2ncccc2c1` [RO4493940-000], the potency estimated from few doses with DYRK1A (CATDS: 0.176247651150404) was 1930 nM.

On to `CN1C[C@@H]2Cn3c(c(C4=C(c5cn(C)c6ccccc56)C(=O)NC4=O)c4ccccc43)C[C@H]2C1.Cl` [RO0320234-001], for which the potency estimated from few doses with CDK7 (setting [1]) is 137 nM; in the experiment with ERCC2 (setting [1]), 123 nM; with FER (setting [1]) it was 94.8 nM; with LATS1 (setting [1]), 1780 nM; with MARK4 (setting [1]), 1210 nM; with PLK4 (setting [1]) it was 500 nM. Further, the potency estimated from few doses with PRKAA1 (setting [1]) is 248 nM; with PTK2B (setting [1]) it was 193 nM; with PTK2 (setting [1]), 129 nM; in the experiment with RPS6KA6 (setting [1]) it was 215 nM; with STK10 (setting [1]), 2020 nM.

As to `O=C1N=C(NCCc2ccc(Cl)cc2)S/C1=C\c1ccc2ncccc2c1` [RO4498479-000], the potency estimated from few doses was 119 nM in the experiment on CDK7 (compound concentrations: 100 nM and 1000 nM (sheet 'Samples'), CATDS: 2.4350372788697498E-2); 909 nM in the experiment with CDKL5; 142 nM in the experiment on ERCC2 (compound concentrations: 100 nM and 1000 nM (sheet 'Samples'), CATDS: 2.1515421316076401E-2); 166 nM in the experiment with FER (compound concentrations: 100 nM and 1000 nM (sheet 'Samples'), CATDS: 1.93209734431329E-2); 511 nM with FLT3 (compound concentrations: 100 nM and 1000 nM (sheet 'Samples'), CATDS: 1.0367577324715899E-2); 560 nM with LATS1 (compound concentrations: 100 nM and 1000 nM (sheet 'Samples'), CATDS: 9.9630845977556094E-3). Moreover, the potency estimated from few doses is 617 nM in the experiment on MARK4 (compound concentrations: 100 nM and 1000 nM (sheet 'Samples'), CATDS: 9.5723230975851108E-3); 2040 nM in the experiment on MYLK3 (compound concentrations: 100 nM and 1000 nM (sheet 'Samples'), CATDS: 6.6633165686717103E-3); 930 nM in the experiment on PIP4K2C (compound concentrations: 100 nM and 1000 nM (sheet 'Samples'), CATDS: 8.2219500153899797E-3); 242 nM with PLK4 (compound concentrations: 100 nM and 1000 nM (sheet 'Samples'), CATDS: 1.52584065926915E-2); 289 nM in the experiment with PRKAA1 (compound concentrations: 100 nM and 1000 nM (sheet 'Samples'), CATDS: 1.37789233680672E-2); 1490 nM in the experiment on PRKCD (compound concentrations: 100 nM and 1000 nM (sheet 'Samples'), CATDS: 7.1591971083295198E-3). Further, the potency estimated from few doses was 1100 nM in the experiment on PRKCQ (compound concentrations: 100 nM and 1000 nM (sheet 'Samples'), CATDS: 7.7984631053202198E-3); 923 nM with PRKD2 (compound concentrations: 100 nM and 1000 nM (sheet 'Samples'), CATDS: 8.2429468538409798E-3); 956 nM in the experiment with PRKD3 (compound concentrations: 100 nM and 1000 nM (sheet 'Samples'), CATDS: 8.1476846710640503E-3); 216 nM with PTK2B (compound concentrations: 100 nM and 1000 nM (sheet 'Samples'), CATDS: 1.6323674836543501E-2); 242 nM in the experiment with PTK2 (compound concentrations: 100 nM and 1000 nM (sheet 'Samples'), CATDS: 1.5270520713179201E-2); 260 nM in the experiment with RPS6KA6 (compound concentrations: 100 nM and 1000 nM (sheet 'Samples'), CATDS: 1.4642324519722799E-2). Further, the potency estimated from few doses in the experiment with STK10 (compound concentrations: 100 nM and 1000 nM (sheet 'Samples'), CATDS: 8.8639953478003106E-3) is 751 nM.

Take `CCn1c(-c2nonc2N)nc2c(-c3ccccc3)ncc(OCCCN)c21.CCn1c(-c2nonc2N)nc2c(-c3ccccc3)ncc(OCCCN)c21.O=C(O)C(F)(F)F.O=C(O)C(F)(F)F` [GSK260205A]: the potency estimated from few doses was 734 nM in the experiment with LATS1 (compound concentrations: 100 nM and 1000 nM (sheet 'Samples'), CATDS: 3.5695697906411097E-2); 1160 nM with PRKCD (compound concentrations: 100 nM and 1000 nM (sheet 'Samples'), CATDS: 3.0969413640761199E-2); 1070 nM in the experiment with PRKD2 (compound concentrations: 100 nM and 1000 nM (sheet 'Samples'), CATDS: 3.1729313210787799E-2); 1510 nM in the experiment on PRKD3 (compound concentrations: 100 nM and 1000 nM (sheet 'Samples'), CATDS: 2.8953203938898799E-2).

Take `Cc1cccc(-c2nc(Nc3ccncc3)c3sccc3n2)n1` [GW869641X]: the potency estimated from few doses is 1.4 nM in the experiment on PRKD2 (setting [1]), 3.56 nM with PRKD3 (setting [1]) and 1730 nM in the experiment on STK10 (setting [1]).
